Compounds with a hit are over-represented: about 4.1% of the library has one in this group of screens.
ssDAF12 agonist: S. stercoralis DAF-12 nuclear receptor activators, primary screen, cell-based, luminescence, HEK293, GRIP1 co-expression, lit1-tk-luc; Nuclear hormone receptor DAF-12 (Strongyloides stercoralis); HEK293 ssDAF-12/GRIP1 lit1-tk-luc reporter; % of 3 µM dafachronic acid response; activation, % at 6.8 µM; 1% of 370,000 active; AID 652126, 2013;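 active means activation above the mean over all tested compounds plus 3 SD, cut at about 0.9% in these data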
DAX1 inh-1: DAX1 (NR0B1) inhibitors, primary screen, cell-based, HEK293, Gal4-DAX1, luciferase luminescence | Nuclear receptor subfamily 0 group B member 1 (Homo sapiens), P51843 | HEK293 Gal4-DAX1 luciferase reporter | inhibition, % at 6.75 µM | 0.99% of 340,000 active;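 active means inhibition above the mean over all tested compounds plus 3 SD, cut at about 4.2% in these data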;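 further: inhibition shows as a rise in luminescence from relieved DAX1 repression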
Target sequence (P51843 207-470 limits assumed): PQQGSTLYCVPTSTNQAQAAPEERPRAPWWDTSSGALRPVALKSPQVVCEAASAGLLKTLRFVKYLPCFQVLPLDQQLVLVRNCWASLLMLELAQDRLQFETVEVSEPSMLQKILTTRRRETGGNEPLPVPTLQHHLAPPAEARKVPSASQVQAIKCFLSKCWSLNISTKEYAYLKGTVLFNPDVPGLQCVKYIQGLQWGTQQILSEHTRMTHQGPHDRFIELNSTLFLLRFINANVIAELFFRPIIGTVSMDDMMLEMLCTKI
hcDAF12 agonist: H. contortus DAF-12 nuclear receptor activators, primary screen, cell-based, luminescence, HEK293, lit1-tk-luc reporter | HEK293 hcDAF-12 lit1-tk-luc reporter; 0% DMSO, 100% Δ7-dafachronic acid | activation, % at 6.8 µM | 1.4% of 370,000 active;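 active means activation above the mean of all tested compounds plus 3 SD, cut at about 5.5% in these data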
hgDAF-12 ag: H. glycines DAF-12 receptor agonists, primary screen, cell-based, luminescence, HEK293, GAL4 fusion, UAS-luciferase; Nuclear hormone receptor DAF-12 (Heterodera glycines), GAL4 fusion; HEK293 GAL4-hgDAF12 UAS-luciferase reporter, agonist luminescence; normalized to butyrate control; activation, % at 6.8 µM; 1.8% of 370,000 active; AID 687014, 2013;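 active means activation above a cutoff set at the mean of all screened compounds plus 3 SD, cut at about 10% in these data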
DAX1 inh-2: DAX1 (NR0B1) inhibitors on StAR promoter, primary screen, cell-based, luminescence, SF-1 (NR5A1), full-length DAX-1; inhibition, % at 6.8 µM; AID 652010, 2013; 1.1% of 370,000 active; HEK293T StAR-luciferase reporter, SF-1/DAX-1 repression relief;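 active means inhibition above the mean over all tested compounds plus 3 SD, cut at about 3.6% in these data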;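 further: higher inhibition means more luminescence from relief of DAX-1 repression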
Each line names hits and unclear results; the compound was inactive in the other large screens.

COC(=O)[C@H]1C[C@@]2(N3CCCCC3)c3ccccc3N[C@H]2N1S(=O)(=O)c1ccc([N+](=O)[O-])cc1	none (no result: DAX1 inh-1)
CC(C)C[C@H]1CN(CCCC[C@@H]2CNC(=O)C(=O)N2CCc2ccccc2)C(=O)C(=O)N1Cc1ccccc1	none (no result: DAX1 inh-1)
COc1ccc(-n2nnnc2C(c2cccs2)N2CCN(C/C=C/c3ccccc3)CC2)cc1 (configuration not stated)	none (no result: DAX1 inh-1)
Cc1nn(-c2ccccc2)c2sc(C(=O)NC3CCCCCCC3)cc12	none (no result: DAX1 inh-1)
Cc1nc2ccc(C(=O)N3CCN(C(=O)C(Cl)Cl)CC3)cc2n1C1CCCC1	none (no result: DAX1 inh-1)
C[C@@H](N)P(=O)(O)C[C@H](Cc1ccccc1)C(=O)O	none (no result: DAX1 inh-1)
Cc1nc2cc(-c3cccc(F)c3)nn2c(N2CCN(C(=O)c3ccco3)CC2)c1C	hcDAF12 agonist 5.8
CCOCC(=O)Nc1nc2ccc(OCC)cc2s1	hgDAF-12 ag 11
COc1ccc(N2CCN(C(=O)CN(C)S(=O)(=O)c3cnc[nH]3)CC2)cc1	DAX1 inh-1 7.1
CCN(CC)C(=O)CCCSc1nnc(Nc2ccccc2F)s1	hgDAF-12 ag 13
O=C(NC(=S)NCc1nc2ccccc2[nH]1)c1ccccc1F	hcDAF12 agonist 6.3
COC(=O)c1c(NC(=O)Cc2ccccc2)sc2c1CCN(C(C)C)C2	none
O=C(CC1C(=O)NCCN1Cc1ccccc1)NC1CCCCC1 (configuration not stated)	none
CCC(=O)Nc1ccc(CCC(=O)N2CCCC2)cc1	DAX1 inh-1 5.5
O=C(OCc1cn([C@@H]2CN(CC3CCCCC3)[C@@H](c3ccccc3)C[C@H]2O)nn1)c1ccccc1	none
O=C(N/N=C\c1cn[nH]c1-c1ccccc1)c1cccs1	hgDAF-12 ag 12.5
CCc1ccc(NC(=O)c2cnc3scc(C)n3c2=O)cc1	ssDAF12 agonist 1.2, hcDAF12 agonist 5.8
O=C(NNC(=O)c1cc(-c2ccncc2)nc2ccccc12)c1cccc(Cl)c1	ssDAF12 agonist 2.6
CCOc1cc(S(=O)(=O)NCCc2ccc(OC)c(OC)c2)c(OCC)cc1-n1cnnn1	none
COc1ccccc1CNC(=O)C1CCC(CNS(=O)(=O)c2cccs2)CC1 (configuration not stated)	none
Brc1ccccc1OCCCn1cnc2ccccc21	hgDAF-12 ag 11
Oc1cc(O)cc(C=Cc2ccc(O)c(O)c2)c1	DAX1 inh-2 4.3 (no result: DAX1 inh-1)
CC[C@H](CCCCCCCn1ccc2ccccc21)CCC(=O)N(c1ccccc1)c1ccccc1	none (no result: DAX1 inh-1)
O=C(O)CN1C(=O)C=CC1=O	DAX1 inh-1 4.7
CN(C)S(=O)(=O)N1CCc2ccccc2C1	DAX1 inh-1 4.3
O=C(Nc1nc2cc3c(cc2s1)OCO3)c1ccc(N2C(=O)CCC2=O)cc1	ssDAF12 agonist 1.4
CCOC(=O)[C@]12CCCCC/C=C\1N(Cc1ccc(OC)cc1)C(=O)[C@H]2CC(=O)N1CCC(c2ccccc2)CC1	none (no result: DAX1 inh-1)
CCCCCNC(=O)C(c1cc2ccccc2o1)n1c(=O)c(-c2cc3ccccc3[nH]2)nc2ccccc21 (configuration not stated)	hcDAF12 agonist 5.6 (no result: DAX1 inh-1)
Cc1cccc(NC(=S)NNC(=O)c2ccco2)c1	none
CCCc1cc(C(=O)NNC(=S)Nc2cccc(C)c2)cs1	hgDAF-12 ag 11
CC1(C)CC(=O)c2sc(NC(=O)C(C)(C)C)nc2C1	ssDAF12 agonist 1.5
Cc1ccccc1OCCOc1cccc(/C=N/NC(=O)Cc2nnc(N)s2)c1	hgDAF-12 ag 12
O=C(CCc1ccccc1)NC(=S)Nc1cccc(C(=O)O)c1	DAX1 inh-2 4.0
CN1CCN(/N=C/c2ccc(OCc3ccccc3)cc2)CC1	DAX1 inh-1 6.0
CC(=O)N=C(N)Sc1nc2ccccc2[nH]1	hcDAF12 agonist 5.9, hgDAF-12 ag 11
C/C(=N/NC(=O)Cc1cccs1)c1cccc([N+](=O)[O-])c1	none (no result: DAX1 inh-1)
CCCOc1ccc(C(=O)Nc2ccc(Cl)cn2)cc1	hcDAF12 agonist 5.8
CC(C)C[C@H]1COc2cc(Br)ccc2S(=O)(=O)N1Cc1cn(Cc2ccco2)nn1	none (no result: DAX1 inh-1)
Cc1ccc(CNc2ccc3c(c2)ncn3C(C)C)cc1	DAX1 inh-1 6.2
CCCCN1C(=O)N2Cc3ccccc3C2CS1(=O)=O (configuration not stated)	none (no result: DAX1 inh-1)

Source: PubChem BioAssay
